Composite z-score and z-score data for ten compounds are collected here from PubChem BioAssay.

The nature of experiment [1]: binders of probe aFSTL3 on microarray, primary screen, stem cell growth factor project, biochemical, small-molecule microarray, fluorescence 635/667 (AID 1064).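 Also: measures binding of the biotinylated anti-FSTL3 antibody to printed compounds.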 The note with it: higher = more signal.
The nature of experiment [2]: binders from COS7 lysate, DM2A8 probe, primary screen, torsin A project, cell lysate, small-molecule microarray, fluorescence 635/667 (AID 1065). The note with it: higher = more signal, COS7 lysate expressing mutant human TOR1A.
The nature of experiment [3]: binders of probe aFGF2 on microarray, primary screen, stem cell growth factor project, biochemical, small-molecule microarray, fluorescence 635/667 (AID 1067).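 Also: measures binding of biotinylated aFGF2 protein to printed compounds on slides; z-score merges feature fluorescence and signal-to-noise across triplicate slides.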 The note with it: higher = more signal.
The nature of experiment [4]: binders of probe aFGF10 on microarray, primary screen, stem cell growth factor project, biochemical, small-molecule microarray, fluorescence 635/667 (AID 1071).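 Also: score merges 667 nm spot intensity and signal to noise from triplicate slides.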 The note with it: higher = more signal.
For experiment [5], the target named is Neurogenic locus notch homolog protein 2 (Homo sapiens) (UniProt Q04721). In words: Notch2 binders on small-molecule microarrays, primary screen, biochemical, small-molecule microarray, 635 nm fluorescence, stem cell growth factors (AID 1073). The note with it: Notch2 binding, higher = more signal.
Chain of Neurogenic locus notch homolog protein 2 (Homo sapiens) (Q04721 whole entry, looked up, canonical isoform): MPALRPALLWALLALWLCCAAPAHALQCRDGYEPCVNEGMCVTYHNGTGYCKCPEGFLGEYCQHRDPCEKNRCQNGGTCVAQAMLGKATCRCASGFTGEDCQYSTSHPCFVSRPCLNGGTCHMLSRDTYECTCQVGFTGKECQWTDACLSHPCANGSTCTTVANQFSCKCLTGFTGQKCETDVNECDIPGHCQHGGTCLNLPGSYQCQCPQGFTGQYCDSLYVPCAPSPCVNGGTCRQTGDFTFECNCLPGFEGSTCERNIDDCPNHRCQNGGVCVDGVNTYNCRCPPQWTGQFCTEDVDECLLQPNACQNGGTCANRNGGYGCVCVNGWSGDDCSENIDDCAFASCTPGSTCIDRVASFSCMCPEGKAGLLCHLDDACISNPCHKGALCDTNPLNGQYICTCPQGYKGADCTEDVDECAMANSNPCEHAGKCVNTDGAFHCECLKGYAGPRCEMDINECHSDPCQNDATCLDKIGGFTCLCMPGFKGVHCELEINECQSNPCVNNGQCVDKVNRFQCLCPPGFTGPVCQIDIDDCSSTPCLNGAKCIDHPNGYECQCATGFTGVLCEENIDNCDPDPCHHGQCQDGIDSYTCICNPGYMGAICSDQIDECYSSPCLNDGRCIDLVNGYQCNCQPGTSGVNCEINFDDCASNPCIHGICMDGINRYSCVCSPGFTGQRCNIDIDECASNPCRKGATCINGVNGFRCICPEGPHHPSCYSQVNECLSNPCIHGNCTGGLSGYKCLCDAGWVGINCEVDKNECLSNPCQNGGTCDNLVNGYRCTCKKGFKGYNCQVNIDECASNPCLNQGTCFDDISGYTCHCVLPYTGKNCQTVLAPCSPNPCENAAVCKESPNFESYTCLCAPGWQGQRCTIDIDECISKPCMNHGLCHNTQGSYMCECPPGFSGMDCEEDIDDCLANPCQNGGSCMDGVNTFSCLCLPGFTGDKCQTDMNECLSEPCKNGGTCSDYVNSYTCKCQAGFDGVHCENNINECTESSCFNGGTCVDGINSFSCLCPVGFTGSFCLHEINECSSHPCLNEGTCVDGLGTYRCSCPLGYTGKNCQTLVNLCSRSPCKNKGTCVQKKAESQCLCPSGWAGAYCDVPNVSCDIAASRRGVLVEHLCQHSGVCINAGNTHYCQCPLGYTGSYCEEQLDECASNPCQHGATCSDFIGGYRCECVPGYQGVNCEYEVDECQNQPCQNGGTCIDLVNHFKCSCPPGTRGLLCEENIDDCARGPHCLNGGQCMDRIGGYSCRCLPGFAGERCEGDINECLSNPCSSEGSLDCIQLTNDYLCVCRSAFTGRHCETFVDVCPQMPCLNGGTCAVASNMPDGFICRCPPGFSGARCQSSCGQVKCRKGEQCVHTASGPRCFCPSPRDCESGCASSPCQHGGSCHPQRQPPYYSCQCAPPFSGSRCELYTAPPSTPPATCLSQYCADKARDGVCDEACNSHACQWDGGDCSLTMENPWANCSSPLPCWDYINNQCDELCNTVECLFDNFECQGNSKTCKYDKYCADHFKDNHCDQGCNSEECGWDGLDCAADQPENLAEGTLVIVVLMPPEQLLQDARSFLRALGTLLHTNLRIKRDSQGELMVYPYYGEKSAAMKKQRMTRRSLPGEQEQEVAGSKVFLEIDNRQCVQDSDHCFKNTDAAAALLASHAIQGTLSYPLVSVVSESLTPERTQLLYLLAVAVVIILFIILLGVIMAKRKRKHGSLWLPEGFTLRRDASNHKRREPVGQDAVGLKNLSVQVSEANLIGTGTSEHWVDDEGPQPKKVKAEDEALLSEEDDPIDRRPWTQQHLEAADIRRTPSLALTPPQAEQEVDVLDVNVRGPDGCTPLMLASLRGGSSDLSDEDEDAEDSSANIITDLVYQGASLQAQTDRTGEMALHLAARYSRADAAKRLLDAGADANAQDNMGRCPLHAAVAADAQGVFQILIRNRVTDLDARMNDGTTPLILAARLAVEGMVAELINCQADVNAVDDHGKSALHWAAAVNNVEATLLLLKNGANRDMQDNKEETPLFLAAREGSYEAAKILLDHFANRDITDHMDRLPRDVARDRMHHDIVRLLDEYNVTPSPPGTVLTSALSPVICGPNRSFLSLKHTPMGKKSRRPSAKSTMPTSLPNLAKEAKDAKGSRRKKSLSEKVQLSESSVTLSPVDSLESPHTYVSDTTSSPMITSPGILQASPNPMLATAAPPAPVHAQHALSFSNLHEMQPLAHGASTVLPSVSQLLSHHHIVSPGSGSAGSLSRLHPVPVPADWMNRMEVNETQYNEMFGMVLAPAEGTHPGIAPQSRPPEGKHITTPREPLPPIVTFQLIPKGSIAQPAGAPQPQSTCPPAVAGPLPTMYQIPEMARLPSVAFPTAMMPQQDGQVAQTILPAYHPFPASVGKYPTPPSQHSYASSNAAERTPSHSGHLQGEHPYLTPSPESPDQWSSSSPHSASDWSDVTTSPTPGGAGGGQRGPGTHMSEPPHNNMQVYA
The target of experiment [6] is Pro-neuregulin-1, membrane-bound isoform (Homo sapiens) (UniProt Q02297). In words: NRG1 binders on small-molecule microarrays, primary screen, psychiatric disease protein project, biochemical, small-molecule microarray, fluorescence 635/667 (AID 1075).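 Also: score combines 667 nm spot fluorescence with signal to noise.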 The note with it: NRG1 binding, 635 nm fluorescence, higher = more signal.
Chain of Pro-neuregulin-1, membrane-bound isoform (Homo sapiens) (Q02297 whole entry, looked up, the tested form may be a part, canonical isoform): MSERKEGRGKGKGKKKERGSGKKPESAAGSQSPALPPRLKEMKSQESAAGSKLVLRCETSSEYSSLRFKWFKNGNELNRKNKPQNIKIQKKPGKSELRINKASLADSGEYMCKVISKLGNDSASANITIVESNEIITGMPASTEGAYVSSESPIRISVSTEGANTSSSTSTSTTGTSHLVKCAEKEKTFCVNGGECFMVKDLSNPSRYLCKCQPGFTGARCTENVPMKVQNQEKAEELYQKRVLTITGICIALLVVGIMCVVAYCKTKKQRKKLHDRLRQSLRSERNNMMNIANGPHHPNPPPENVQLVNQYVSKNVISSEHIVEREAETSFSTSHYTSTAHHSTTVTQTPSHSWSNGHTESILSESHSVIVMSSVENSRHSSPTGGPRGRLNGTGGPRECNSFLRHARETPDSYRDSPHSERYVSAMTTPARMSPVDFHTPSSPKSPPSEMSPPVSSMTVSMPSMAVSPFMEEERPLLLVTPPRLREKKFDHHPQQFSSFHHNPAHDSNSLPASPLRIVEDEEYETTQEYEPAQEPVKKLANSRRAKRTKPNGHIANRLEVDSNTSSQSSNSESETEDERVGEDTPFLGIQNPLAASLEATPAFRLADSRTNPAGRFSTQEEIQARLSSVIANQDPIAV
In experiment [7] the test system is Neuregulin-1 EGF-like domain. In words: binders of neuregulin-1 EGF-like domain, primary screen, biochemical, small-molecule microarray, 635 nm fluorescence (AID 1081).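 Also: binding of the protein to compounds printed on small-molecule microarray slides.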 The settings on record: small-molecule microarray binding, higher = more signal.
A short description of experiment [8]: FRG1 promoter luciferase signal modulators, primary screen, FRG1 inhibition for FSHD, cell-based, C2C12 myotubes, firefly/Renilla luciferase, luminescence (AID 1084). The settings on record: higher = more signal, called active from +8 up or from −8 down.
The nature of experiment [9]: binders of probe aFST on microarray, primary screen, stem cell growth factor project, biochemical, small-molecule microarray, fluorescence 635/667 (AID 1086).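 Also: score merges 667 nm fluorescence with signal-to-noise of each printed compound spot.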 The note with it: higher = more signal.
Experiment [10] can be described thus: binders of probe aHhip on microarray, primary screen, stem cell growth factor project, biochemical, small-molecule microarray, fluorescence 635/667 (AID 1087).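 Also: score merges spot fluorescence at 667nm with spot signal to noise ratio.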 The settings on record: higher = more signal.

The source made the active and inactive calls.

With `CC(=O)NCCCC[C@@H]1NC(=O)[C@@H]2C[C@H](C(=O)O)[C@H](c3ccc(O)cc3)N2C1=O`, the composite z-score is 0.736 in [1]; -1.54 in experiment [2]; -0.174 in experiment [3]; -1.07 in experiment [4]; -1.09 in [5]; 0.78 in [6]. Besides, the composite z-score in experiment [7] is 1.42; in experiment [9], -0.765; in [10] it was -0.372. Further, in experiment [8], the z-score was 0.785 (inactive).

`COc1c(C)cc(-c2cc3c(c(Cc4ccccc4)n2)[Si](C(C)C)(C(C)C)OC3)cc1C`: the composite z-score is -0.148 in experiment [1]; 0.0413 in experiment [2]; -0.0448 in experiment [3]; -0.108 in experiment [4]; 0.64 in experiment [5]; -0.0762 in [6]. Besides, the composite z-score in experiment [7] was -0.588; in experiment [9] it was 0.335; in experiment [10], -0.0994. The z-score in [8] was 0.184 (inactive).

`C[C@H]1C2=C3C(CC[C@H]4C(OCc5ccc(F)cc5C(F)(F)F)OC[C@](C)([C@@H]34)N(C(=O)OC(C)(C)C)C2)C2COC(=O)OCC21` (stereo not given in full): the composite z-score is 0.42 in experiment [1]; -0.119 in [2]; -0.0325 in [3]; 0.226 in [4]; 1.43 in experiment [5]; 1.71 in [6]. The composite z-score in [7] stood at 1.03; in [9] it was 1.61; in [10], 0.44. In addition, in [8], the z-score is 2.53 (inactive).

Turning to `CC(=O)N1Cc2ccccc2C[C@]2(N=C(c3ccc(OCCCO)cc3)O[C@@H]2c2ccccc2)C1=O`, the composite z-score in experiment [1] came to 0.864; in [2], 0.688; in [3] it was 0.0512; in experiment [4] it was 0.458; in [5], 0.875; in experiment [6] it was 1.04. The composite z-score in [7] is 1.34; in [9], 0.33; in [10], -0.238. Also, the z-score in experiment [8] was -2.24 (inactive).

On to `CC(C)(C)OC(=O)CC[C@]1(C(=O)O)N=C(c2ccc(OCCCO)cc2)O[C@H]1c1ccccc1CN=[N+]=[N-]`, for which the composite z-score was -0.169 in experiment [1]; -0.246 in [2]; 0.0911 in experiment [3]; 0.113 in [4]; 0.261 in experiment [5]; 1 in experiment [6]. In addition, the composite z-score in experiment [7] was 1.45; in experiment [9], 0.794; in experiment [10], -0.409. In addition, the z-score in [8] is 2.04 (inactive).

As to `COC(=O)[C@@]1(Cc2ccc(OC)cc2)[C@H]2c3cc(C(=O)N(C)C)n(CCc4c[nH]c5ccc(O)cc45)c3C[C@H]2CN1C(=O)c1ccccc1`, the composite z-score is 1.27 in experiment [1]; -0.0234 in experiment [2]; 0.147 in experiment [3]; 1.04 in [4]; 1.69 in [5]; 1.91 in experiment [6]. In addition, the composite z-score in experiment [7] is 1.25; in [9], 1.7; in [10] it was 0.177. Further, in experiment [8], the z-score is 1.5 (inactive).

As for `CN(C)CCCNC(=O)[C@@H]1c2ccccc2C(=O)N(CC23CC4CC(CC(C4)C2)C3)[C@H]1c1ccc(CO)cc1`, the composite z-score in [1] is -0.782; in experiment [2], 1.13; in experiment [3], 0.0878; in experiment [4], 0.837; in [5], 1.28; in [6], 1.15. Also, the composite z-score was 1.39 in [7], 0.445 in [9] and -0.128 in [10]. Further, in experiment [8], the z-score is -1.92 (inactive).

Turning to `CO[C@H]1O[C@H](CO)[C@@H](OC(=O)c2ccc(Br)cc2)[C@@H]2OC(=O)[C@@H](Cc3ccc4ccccc4c3)C/C=C/C[C@H](Cc3ccc4ccccc4c3)C(=O)O[C@@H]12`, the composite z-score in experiment [1] was -0.248; in experiment [2], -0.08; in [3], 0.0289; in experiment [4], 0.622; in experiment [5], 0.714; in experiment [6], 1.74. The composite z-score worked out at 1.2 in experiment [7], 0.349 in [9] and 1.2 in [10]. In addition, the z-score in [8] was -1.14 (inactive).

For `COc1cc2c(cc1OC)CN(C(=O)[C@@H]1[C@H]3C(=O)O[C@H](c4ccccc4)[C@H](c4ccccc4)N3[C@H](c3ccccc3OCCO)[C@@]13C(=O)Nc1ccc(C#CC4(O)CCCCCC4)cc13)CC2`, the composite z-score in experiment [1] is -0.0079; in [2], 0.955; in experiment [3] it was -0.0573; in experiment [4] it was 0.201; in experiment [5], 0.463; in experiment [6], 0.935. The composite z-score in [7] is 1.2; in experiment [9], -0.0613; in experiment [10], -0.123. For the same compound, the z-score in [8] was -0.066 (inactive).

Regarding `COc1ccc([Si](C)(C)[C@@H]2[C@@H](CCO)O[C@]3(C(=O)N(Cc4cccc(N5C(=O)c6ccccc6Oc6ccccc65)c4)c4ccccc43)[C@H]2C)cc1`, the composite z-score in experiment [1] was 0.393; in experiment [2] it was 0.123; in experiment [3], -0.134; in experiment [4], -0.173; in [5], -0.571; in experiment [6], 0.536. Besides, the composite z-score in [7] is 0.602; in experiment [9] it was 0.0472; in experiment [10], -0.134. For the same compound, the z-score in experiment [8] was 0.133 (inactive).
